Tb PFK inh: qHTS Assay to Find Inhibitors of T. brucei phosphofructokinase. Potency, µM (series often up to 57.5 µM), without a hit: top-dose activity, negative = inhibition, usual class: inhibitors. 0.17% of 330,000 active. T. brucei PFK, ADP-Glo luminescence;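 also: 0% = uninhibited 1x PFK enzyme wells and -100% = no-enzyme wells; nearly all actives have a fitted effect of over 60% in size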
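1.25 nM PFK with 0.5 mM F6P and 0.1 mM ATP in 0.1 M TEA pH 8.0, 5 mM MgCl2, incubated 45 min at room temperature; ADP measured by ADP-Glo luminescence; compounds titrated up to 57 uM.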
ELG1 DNA repair: qHTS screen for small molecules that inhibit ELG1-dependent DNA repair in human embryonic kidney (HEK293T) cells expressing luciferase-tagged ELG1 | HEK293T ELG1-luciferase reporter, luminescence, 16 h; DNA damage induced by 5-fluorouridine | Potency, µM (titrated, usually from 46.1 µM), inactives show at the top dose activity change, negative = inhibition, hits mostly inhibitors | 2.3% of 330,000 active; also: % is scaled to controls: 0 for no effect and ±100 for the full control effect; nearly all actives have a fitted effect of over 55% in size
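Cells (2,000 per well) received 5-fluorouridine plus test compound or DMSO and were incubated 16 hr at 37 °C, 5% CO2. Luciferase activity was read by luminescence 30 min after ONE-Glo addition; signal suppression marked inhibition of damage-induced ELG1 function.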
PKM2 activator: qHTS Assay for Activators of Human Muscle isoform 2 Pyruvate Kinase. Pyruvate kinase PKM (Homo sapiens), P14618. purified PKM2, Kinase-Glo ATP luminescence, activation; response scale: 0% is enzyme alone, no compound. Potency, µM (series often up to 57.5 µM), for inactives: at the top dose activation, hits mostly activators. 0.34% of 260,000 active. AID 1631, 2009; also: % is scaled to controls: 0 for no effect and ±100 for the full control effect; nearly all actives have a fitted effect of over 55% in size
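Kinase-Glo luminescence reports ATP generated from ADP (0.1 mM) and PEP (0.5 mM) by purified hPK-M2 after 1 h at room temperature, pH 7.2 imidazole buffer; intermediate enzyme activity allows detecting inhibitors and activators.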
Rango-impB inh: qHTS Assay for Inhibitors of Rango (Ran-regulated importin-beta cargo) - Importin beta complex formation | Importin subunit beta-1 (Homo sapiens), Q14974 | Rango CFP/YFP FRET sensor + importin beta, 45 min | Potency, µM (doses to about 92.2 µM), for the others: top-dose inhibition of complex formation | 0.031% of 340,000 active; calls by dose curve;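 also: 0% = DMSO wells and 100% = buffer wells lacking importin beta; nearly all actives have a fitted effect of over 15% in size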
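Inhibition scored from the CFP 486 nm/YFP 530 nm FRET ratio 45 min after adding 0.125 microM importin beta to 50 nM Rango biosensor preincubated 5 min with compound (room temperature, PBS with DTT, Tween-20, BSA). No-importin wells as positive control.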
Tb PGK inh: qHTS Assay to Find Inhibitors of Phosphoglycerate Kinase. Phosphoglycerate kinase, glycosomal (Trypanosoma brucei brucei), P07378. 0.043% of 380,000 active. Potency, µM (series often up to 57.5 µM), inactives show at the highest dose activity change, negative = inhibition, hits mostly inhibitors. PGK/GAPDH coupled, Kinase-Glo luminescence, 60 min; also: % is scaled to controls: 0 for no effect and ±100 for the full control effect; nearly all actives have a fitted effect of over 60% in size
Target sequence (P07378 whole entry, looked up): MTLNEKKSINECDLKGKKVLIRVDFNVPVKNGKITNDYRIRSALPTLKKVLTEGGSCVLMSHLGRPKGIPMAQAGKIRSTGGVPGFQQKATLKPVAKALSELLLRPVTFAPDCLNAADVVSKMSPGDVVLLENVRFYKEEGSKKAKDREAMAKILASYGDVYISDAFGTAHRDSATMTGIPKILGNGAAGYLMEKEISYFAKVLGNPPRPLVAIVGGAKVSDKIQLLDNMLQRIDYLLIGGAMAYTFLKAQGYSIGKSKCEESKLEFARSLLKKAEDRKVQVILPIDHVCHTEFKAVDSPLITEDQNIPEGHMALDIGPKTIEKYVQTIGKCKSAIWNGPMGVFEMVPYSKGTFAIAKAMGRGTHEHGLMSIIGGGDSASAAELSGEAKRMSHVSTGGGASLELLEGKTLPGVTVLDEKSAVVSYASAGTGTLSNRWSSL
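Recombinant glycosomal PGK reaction used 1,3-bisphosphoglycerate generated in-well by GAPDH (100nM final) in 100mM TEA pH 7.6, 5mM MgCl2, 0.01% Tween-20. After 60 minutes at room temperature, ATP was read by Kinase-Glo Plus luminescence end-point.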
Rango release inh: qHTS Assay for Inhibitors of RanGTP induced Rango (Ran-regulated importin-beta cargo) - Importin beta complex dissociation; 0.071% of 340,000 active; Biochemical FRET Rango-importin beta, RanGTP-induced dissociation; Snurportin-1 (Homo sapiens) + GTP-binding nuclear protein Ran (Homo sapiens) + Importin …; AID 540253, 2011; Potency, µM (top dose mostly 46.1 µM), for the others: at the top dose activity change, negative = inhibition; calls by dose curve; also: % of control where 0% means no effect; nearly all actives have a fitted effect of over 45% in size
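Rango (0.1 uM)–importin beta (0.25 uM) complex; RanGTP-RCC1 trigger; 45 min RT; CFP/YFP FRET read.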
ELG1-Luc inh: HTS assay for small molecules that inhibit ELG1-dependent DNA repair in human embryonic kidney (HEK293T) cells expressing luciferase-tagged ELG1: Hit Confirmation. Potency, µM (series often up to 46.1 µM), for inactives: at the highest dose activity change, negative = inhibition, most hits filed as inhibitors. shares compounds with ELG1 DNA repair. 68% of 670 active. HEK293T ELG1-luciferase levels, luminescence; cells co-treated with 5-fluorouridine; also: % is scaled to controls: 0 for no effect and ±100 for the full control effect; nearly all actives have a fitted effect of over 55% in size
ELG1-Luc MMS: inhibits ELG1-dependent repair under MMS stimulation in HEK293T cells | shares compounds with ELG1 DNA repair | HEK293T luciferase-tagged ELG1 level, MMS stimulated | Potency, µM (doses to about 46.1 µM), without a hit: top-dose activity change, negative = inhibition, usual class: inhibitors | 53% of 670 active; also: % is scaled to controls: 0 for no effect and ±100 for the full control effect; nearly all actives have a fitted effect of over 60% in size
ELG1 5FU viab: qHTS screen for small molecules that inhibit ELG1-dependent DNA repair: Hit Confirmation with 5FU Viability | shares compounds with ELG1 DNA repair | cell viability with 5-FU, ELG1-dependent repair | Potency, µM (top dose mostly 46.1 µM), without a hit: at the top dose activity change, negative = viability loss, hits mostly cytotoxic | 670 tested, under 10 active | AID 624250, 2012;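 also: ELG1-luc HEK293T cells cotreated with 5-fluorouridine at 10 µM final; viability measured 16 h after compound addition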
ELG1 MMS cell: qHTS screen for small molecules that inhibit ELG1-dependent DNA repair: Hit Confirmation with MMS Viability; shares compounds with ELG1 DNA repair; Cell viability with MMS, ELG1-dependent DNA repair; Potency, µM (top dose mostly 46.1 µM), inactives show at the highest dose activity change, negative = viability loss, usual class: cytotoxic; 33% of 670 active;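 also: ELG1-luc HEK293T cells co-treated with 10 µM MMS; viability read 16 h after compound addition; % is scaled to controls: 0 for no effect and ±100 for the full control effect; nearly all actives have a fitted effect of over 60% in size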
Cell viab unstim: qHTS screen for small molecules that inhibit ELG1-dependent DNA repair: Hit Confirmation with Unstimulated Viability Assay; shares compounds with ELG1 DNA repair; cell viability counter-screen, unstimulated, luminescence; Potency, µM (top dose mostly 45.9 µM), for inactives: at the highest dose activity change, negative = loss of viability, usual class: cytotoxic; 8% of 900 active; AID 624252, 2012;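 also: compound exposure lasted 16 hours before reading; % is scaled to controls: 0 for no effect and ±100 for the full control effect; nearly all actives have a fitted effect of over 55% in size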
* marks the source's active call; other numbers are inactive results; i = inactive; ? = inconclusive; · = no result shown. A selection: hits, their analogues and other compounds. The true share with any hit is near 2.4%. Unless noted, calls follow the shape of the dose curve; as a rule, active = well fitted curve in the direction sought with a large enough effect; inconclusive = small, poorly fitted or top-dose-only effect, or another doubt; inactive = no such curve, though single readings can be large; an effect the other way counts as inactive or inconclusive. Potency is read from the fitted curve at half-maximal effect.

SMILES | Tb PFK inh | ELG1 DNA repair | PKM2 activator | Rango-impB inh | Tb PGK inh | Rango release inh | ELG1-Luc inh | ELG1-Luc MMS | ELG1 5FU viab | ELG1 MMS cell | Cell viab unstim
CCC(=O)Nc1sc2c(c1C(=O)Nc1ccc(Br)cc1)CCCCC2 | · | · | · | · | i | · | · | · | · | · | ·
COc1ccccc1OCC#CCNC1CCCCC1C (stereo not drawn) | -4% | -3% | 2% | 0% | -10% | -5% | · | · | · | · | ·
Cc1sc2ncnc(N3CCC(C(=O)Nc4ccc(S(N)(=O)=O)cc4)CC3)c2c1C | 14% | 4.1µM* | · | 5% | 0% | -10% | 7.1µM* | 20µM* | ? | 8% | ?
COc1ccc(-c2nnc(SC(C)C(=O)O)o2)cc1 (stereo not drawn) | · | · | · | · | -8% | · | · | · | · | · | ·
COc1ccc(C)cc1NC(=O)CN1CCCC1c1ccc2c(c1)OCCCO2 (stereo not drawn) | 3% | 4.1µM* | · | 3% | 0% | -4% | 3.1µM* | 18µM* | ? | ? | -10%

Screening results as filed in PubChem.
